# Assay results reported in the supplement of paper PMC6555819.
# Test system: VDR:RXRa (NR concentration 270 nM, RXRa partner concentration 90 nM)
# Test: PBM binding z-score (relative to random genomic background probes); higher = stronger binding; sequences stand for … in GC…GCGATTGACAGCGTAGAATGAAGG
# Procedure: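 Protein-binding microarray (Agilent 4x180K custom design, double-stranded 60-nt probes: 5' GC cap, 34-nt variable region, 24-nt constant primer region; full probe sequence given). Purified or IVT nuclear receptor:RXRα heterodimers (3:1 NR:RXRα, mostly 270:90 nM) or homodimers were incubated for 1 h in PBS with 2% milk and no ligand, then detected with Alexa488 antibodies. Fluorescence from o1-orientation probes (~5 replicates averaged) was converted to z-scores against 500 random hg19 background probes. Variable regions are seed direct-repeat (DR0–DR5) sites, all their single-nucleotide variants and half-site ablations.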
row,Sequence,PBM binding z-score
1,TGAATGAGGTTATAAGATCAGGGAACGTTGCAAA,0.749
2,TGAATGAGGTTATAAGATAAGGGAACGTTGCAAA,0.811
3,AGAACGAGGGCACGCTGAGTTGGTAGCAGAGTAG,1.34
4,TTACCAAGGTGAGCTGAGGTGGTTGATCCAACTC,-0.288
5,GCTCGGAGGACAAGGTCAGAGCATTGTCCGTAGA,1.5
6,AGAACGAGGGCAAGCTGAGTTGATAGCAGAGTAG,1.37
7,ACTATTAGTTGAGTCGAGGGCAACCGATAGGTTG,0.728
8,TTACCAAGGTGAGCTCAGGTCGTTGATCCAACTC,1.81
9,ACTAGCAGGCCAAGGGTCACTTAAGATTAGTCCG,2.88
10,AATGCAGGGTCACTAGGCCAGAGTAGGTACGAAT,4.04
11,CATACTAGGTCAAGGTCAAAGTCGGTTTGTGCCA,5.31
12,GCTAGCAGGCCATTTGGGTCACTAAATGACGGGC,0.655
13,CCTTACGGGGCAAGGTTATAGCACGGGTGGTACG,0.0431
14,GCTTACGGGTCAGAGGTTATAGCATGAATAGAAT,3.48
15,TCATATAGCTAAACAGGTGAAAGTCCGTAAGTTA,0.43
16,CGTCCAAGGTCAAAGGACAGTGAAGAGATGACGG,3.76
17,AGTCAAAGTTCATCTAGGTAACGCAAGATATGCT,4.91
18,TCTGCTAGGTCAGTTGATCAGCTAACGAGCTGCC,0.135
19,CGAAGTAGGTCAAGGACAGTGAATCTCCGCACGC,1.52
20,CGAACTAGGTCATGGACAGGACAGTGAATAGTAA,2.3

row,Sequence,PBM binding z-score
1,GCGGACAGGTGAAACGCAGGTAACTCAGGGTGGC,-0.55
2,CGAACTAGGTCAAAGGTCAAAGTCGAGCCAACCA,6.78
3,TCATATAGGTAAACGCTAGGTGAAAGTCCGATCT,1.03
4,CGTCAAAGTTCAACTAAGGTAACGAAAAGCACGC,4.64
5,TTACCAAGGTGAAAGGTCGTCGATGCACGCCTTG,3.09
6,ATTGAAAGGTCGACGAGGTGAGTATACACCGTTT,5.31
7,GCGAATGGGGCAAAGCAGGTTACCATAAGGTTGG,0.361
8,CGAACTGGGTCAGAACAGGACAGTGAAGGATGAT,0.685
9,CATACAGGGTCAGCTAGGCCAGAGAAGGGACGGC,3.84
10,CTCGAAAGGTCGGTTGCGGTGAGTATACGGATAA,1.11
11,TCTGCTAGGTCAGTTGGTCCGCTAACGAGCTGCC,0.677
12,ATCGCTAGGTAAAAGTTCAGTGAATCCCGAGGAT,0.809
13,ACTATTTGTTGACTTAGGGCAACCGATACGACGC,0.227
14,CCCACTGGGCCAAGGTCATTGATCAGTCAAAGCA,2.94
15,TAGCCTAGGTCATGGGCCAGTAGACCACGCGAAC,1.85
16,AGAACGAGGGCAATGAGTTGATAACACGGGTGGC,5.15
17,ACTCAAAGTTCAGGACGAGGTAACGTAAAGCACG,3.22
18,CAAACTAGCTCAAAGGTCAAAGTCGAGCCAACCA,4.72
19,ACTAGTTGGTCAGCTGAGGTCAAACACAATTCGG,4.9
20,CCTACTGGGCTAAAAAGGTCATTGATGCCGATAA,4.33
